Data as given in PubChem BioAssay (NCI).
This is part of a sample that, as a whole, favours compounds with a hit. Of some 79,000 tested, about 15% had one in any assay. Activity calls are given as the source filed them. No stated cut-off is given here; in the data, active means growth inhibition above about 70%; inactive means the rest.

Experiments:
[1] = NCI Yeast Anticancer Drug Screen. Data for the rad50 strain (AID 155);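 further: 0% = growth of vehicle-only cultures of the same strain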; conditions: S. cerevisiae rad50 strain growth inhibition; at 50.0 µM; stronger effect = higher value
Method in brief: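 DNA repair mutant yeast, compound exposure, growth read-out; inhibition is taken relative to vehicle.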

[2] = NCI Yeast Anticancer Drug Screen. Data for the mec2-1 strain (AID 157); conditions: S. cerevisiae mec2-1 strain, at 50.0 µM, stronger effect = higher value
Method in brief: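 Each compound was tested on mec2-1 yeast, a strain altered in DNA damage repair or cell cycle control. Growth inhibition is reported relative to vehicle.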

[3] = NCI Yeast Anticancer Drug Screen. Data for the sgs1 mgt1 strain (AID 161);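 further: 0% = growth of cultures given vehicle only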; conditions: S. cerevisiae sgs1 mgt1 strain, at 50.0 µM, stronger effect = higher value
Method in brief: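 Mutant yeast exposed to compound; growth scored against vehicle-only wells.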

[4] = NCI Yeast Anticancer Drug Screen. Data for the cln2 rad14 strain (AID 165);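 further: 0% = growth equal to vehicle treated cultures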; conditions: S. cerevisiae cln2 rad14 strain, at 50.0 µM, stronger effect = higher value
Method in brief: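 Test compounds were added to cln2 rad14 yeast cultures; inhibition of growth was then determined by comparison with vehicle treatment.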

[5] = NCI Yeast Anticancer Drug Screen. Data for the bub3 strain (AID 167); conditions: S. cerevisiae bub3 mutant strain, at 50.0 µM, stronger effect = higher value
Method in brief: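 In this screen, a yeast mutant lacking normal mitotic checkpoint function is challenged with compound. Relative growth versus vehicle gives the inhibition value.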

[6] = NCI Yeast Anticancer Drug Screen. Data for the mlh1 rad18 strain (AID 175); conditions: S. cerevisiae mlh1 rad18 strain growth inhibition; at 50.0 µM; stronger effect = higher value
Method in brief: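 Inhibition values reflect reduced growth of mutant yeast versus vehicle-treated controls following compound exposure; the mutations affect DNA damage repair.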

Measured: growth inhibition

C(=C/c1ccccc1)/CN1CCCCC1
inactive: [1] 29.4% | [2] 19.4% | [3] 36% | [4] 11.4% | [5] 37.2% | [6] 29.4%

CCOC(=O)NCc1cccc2ccccc12
inactive: [1] 3.2% | [2] -2.7% | [3] -10.3% | [4] -89.4% | [5] 10.7% | [6] 2.5%

Cc1ccc(C(C)(O)C2CC2)cc1 (stereo not drawn)
inactive: [1] -11.4% | [2] -33.8% | [3] -18.4% | [4] 18.6% | [5] -35.8% | [6] 18.1%

O=C(N=C1[Se]C(=Nc2ccccc2)C(=Nc2ccccc2)N1c1ccccc1)c1ccccc1
inactive: [1] 9.45% | [2] 5.1% | [3] 6.55% | [4] 20.6% | [5] 2.75% | [6] 3.25%

Clc1ccc(-c2nnc(-c3ccc4ccccc4c3)o2)cc1
inactive: [1] -43% | [2] -60.8% | [3] -22.2% | [4] 3.1% | [5] -47.5% | [6] -25.4%

Cc1ccc(O)c(C=O)c1
inactive: [1] -31.1% | [2] -42.1% | [3] -7.65% | [4] 11.7% | [5] -25.7% | [6] -6.8%

COc1ccc(C=Nc2c(N)[nH]c(=S)[nH]c2=O)cc1
inactive: [1] -15% | [2] -12.8% | [3] -4.15% | [4] 0.7% | [5] -27.8% | [6] -51.7%

C=C1C(c2ccccc2)C(c2ccccc2)=C(C)C(c2ccccc2)=CN1C(=O)c1ccccc1 (stereo not drawn)
inactive: [1] -3.05% | [2] 8.7% | [3] -9.2% | [4] 23.2% | [5] -4.7% | [6] 15.2%

CCOP(=O)(OCC)/C(=C/NC(=S)c1cccnc1)C(=O)OC
inactive: [1] -11% | [2] -1% | [3] -13% | [4] -7.75% | [5] 17.6% | [6] -2.2%

CCCCOC(=O)NC(=O)c1cn(CCCOC(=O)CCCCCCCCC(=O)OCCCn2cc(C(=O)NC(=O)OCCCC)c(=O)n(C)c2=O)c(=O)n(C)c1=O
inactive: [1] -3.9% | [2] -10.9% | [3] -10.7% | [4] 12.2% | [5] 14.3% | [6] -5.55%

[C-]#[N+]C(=C\c1ccc(O)cc1)/C(=C/c1ccc(O)cc1)[N+]#[C-]
active: [1] 97.8% | [2] 98% | [3] 97.8% | [4] 96% | [5] 98.1% | [6] 98.2%

CCS1=C2C(=O)CC(C)(C)CC2=Nc2ccccc21 (stereo not drawn)
inactive: [1] 7.2% | [2] -0.15% | [3] 18.9% | [4] -8.05% | [5] 17.9% | [6] -31.1%

COc1ccc(Cl)cc1NC(=O)c1cccc([N+](=O)[O-])c1
inactive: [1] -2.45% | [2] 0.7% | [3] 12.9% | [4] -13.9% | [5] 16.9% | [6] -1.25%

CC1N(N2C(=O)CS(=O)(=O)C2C)C(=O)CS1(=O)=O (stereo not drawn)
inactive: [1] 11.2% | [2] -3.95% | [3] 25.3% | [4] 15.1% | [5] 1.35% | [6] 37%

CC(=O)Nc1ccccc1-c1nc2cccnc2[nH]c1=O
inactive: [1] -9.6% | [2] 6.15% | [3] 2.65% | [4] -5.35% | [5] -1.85% | [6] -11.9%

COc1ccc(/C=C/C(=O)c2c(-c3ccccc3)nn(C)c(=O)c2N2CCCC2)cc1
inactive: [1] -23.8% | [2] -20.3% | [3] -33.2% | [4] -24.4% | [5] -11.2% | [6] -34.1%

O=Cc1ccc(-c2ccc(S(=O)(=O)O)cc2)o1
inactive: [1] -35.5% | [2] 6.85% | [3] -41.3% | [4] 25.8% | [5] 3.55% | [6] -3.2%

COC(=O)CC(NC(=O)CNC(=O)OCc1ccccc1)C(=O)NCC(=O)Oc1ccc([N+](=O)[O-])cc1 (stereo not drawn)
inactive: [1] 21% | [2] 2% | [3] 18.8% | [4] 15.1% | [5] -0.65% | [6] 12%

O=C(c1ccccc1)c1ccccc1NCC(O)COc1cccc2ccccc12 (stereo not drawn)
inactive: [1] -7.5% | [2] -19.9% | [3] -21.9% | [4] -13.8% | [5] 5.55% | [6] -4.2%

CC(C)CCCC(C)C1CCC2(C)C3=C(CCC12C)C1(C)Cc2cnn(-c4ccccc4)c2C(C)(C)C1CC3 (stereo not drawn)
inactive: [1] -6.4% | [2] -6.05% | [3] -6.65% | [4] -12.8% | [5] -2.85% | [6] -17.4%

COc1nc2ccccc2c(=O)[nH]1
inactive: [1] -6.7% | [2] -5.2% | [3] -6.05% | [4] 0.1% | [5] 2% | [6] 6.5%

O=C(SCCN1CCCC1)C(O)(c1ccccc1)C1CCCC1 (stereo not drawn)
inactive: [1] 14.8% | [2] -6% | [3] -5.3% | [4] -7.95% | [5] -2.35% | [6] 11.7%

CCC1(c2ccccc2)SC(N)=NC1=O (stereo not drawn)
inactive: [1] 2.15% | [2] 2.75% | [3] -12.8% | [4] -8.45% | [5] 1.05% | [6] -0.6%

COc1cc(O)c2c(=O)c(O)c(-c3ccc(O)c(O)c3)oc2c1
inactive: [1] 3.15% | [2] -24.1% | [3] 13.7% | [4] 9.05% | [5] -11.8% | [6] -10.6%

CCC(COC(=O)CC[C@@H](NC(=O)C(C)NC(=O)C(C)OC1C(O)C(CO)OC(OCc2ccccc2)C1NC(C)=O)C(N)=O)NC1c2ccccc2Nc2cccc([N+](=O)[O-])c21 (stereo partly drawn)
inactive: [1] 5.65% | [2] -9.7% | [3] -13.8% | [4] 6.4% | [5] -17.9% | [6] -10.7%

CC(C)C(NC(=O)c1cnc2ccccc2n1)C(=O)O (stereo not drawn)
inactive: [1] -8.15% | [2] -5.5% | [3] 0.4% | [4] -51.7% | [5] 6.35% | [6] 7.75%

O=[N+]([O-])c1ccc(-c2ccncc2)cc1
inactive: [1] -32% | [2] -31.9% | [3] -19.4% | [4] 20.6% | [5] -18.1% | [6] -9.05%

OC(CCN1CCC2CCC(C2)C1)(c1ccccc1)c1ccc(Cl)cc1 (stereo not drawn)
inactive: [1] -4.55% | [2] -16.1% | [3] 14% | [4] -26.5% | [5] 4.4% | [6] -17.2%

COc1ccc(NC(=O)C(Br)C(Br)c2ccccc2)c(Cl)c1 (stereo not drawn)
active: [1] 96.8% | [2] 97.2% | [3] 97.2% | [4] 97.3% | [5] 97% | [6] 97.2%

Cn1cc(Cc2ccc(-c3ccccc3)cc2)c(=O)c(Cc2ccc(-c3ccccc3)cc2)c1
inactive: [1] 30.6% | [2] 6.75% | [3] -2.9% | [4] 12.5% | [5] 3.9% | [6] 27.8%

O=C(NCCc1ccccc1)[C@H]1CCCC[C@@H]1CCO
inactive: [1] 19.4% | [2] 0.85% | [3] -31.9% | [4] 0.4% | [5] -39.8% | [6] -28.6%

CC(=O)OCC1OC(Nc2[nH]c(=O)n(C)c(=O)c2C=O)C(OC(C)=O)C(OC(C)=O)C1OC(C)=O (stereo not drawn)
inactive: [1] 2.5% | [2] 9.4% | [3] 6.7% | [4] 9.15% | [5] -0.4% | [6] 3.95%

CCOc1c(OC)ccc(C(C)=O)c1O
inactive: [1] -17.8% | [2] -15.2% | [3] -22.1% | [4] -2.35% | [5] 3% | [6] -17.2%

N#CC(c1cnc2ccccc2n1)c1cccc2ccccc12 (stereo not drawn)
inactive: [1] -0.3% | [2] 5.9% | [3] 1% | [4] -5.75% | [5] -5.3% | [6] 13%

C=C1CC23CC[C@H]4[C@@](C)(CCC[C@@]4(C)C(=O)OC4OC(CO)C(O)C(O)C4O)[C@@H]2CC[C@@]1(OC1OC(CO)C(O)C(O)C1OC1OC(CO)C(O)C(O)C1O)C3 (stereo partly drawn)
inactive: [1] -6.6% | [2] -38.5% | [3] -38.1% | [4] 25.4% | [5] -39.4% | [6] -16%

O=[N+]([O-])c1ccc(N/N=C/c2ccccc2Cl)c([N+](=O)[O-])c1
inactive: [1] 15.3% | [2] -9.55% | [3] -1.15% | [4] -22.4% | [5] 9.75% | [6] 27.3%

CN(C)c1ccc(C(=Cc2ccccc2)c2ccc(N(C)C)cc2)cc1
inactive: [1] -0.9% | [2] 18.3% | [3] -2.8% | [4] -63.6% | [5] 0.8% | [6] 5.5%

COc1ccc(NC(=O)NCc2ccc(C)cc2)cc1
inactive: [1] 4.45% | [2] 33.8% | [3] 33.8% | [4] -5.5% | [5] 7.85% | [6] 26.9%
